From PubChem BioAssay
Methyltransferases – Primary Screen for Target Class Profiling of Small Molecule Inhibitors of Methyltransferases; purified enzyme, MTase-Glo SAH luminescence; stronger effect = lower value; calls only at 40 µM; 25,000 tested, 3.9% active; call rule not given here
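Each enzyme was assayed with SAM and its substrate. SAH formation detected by MTase-Glo luminescence; single-point 40 uM screen[…].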
Calls only; ! = repeats disagree. The sample as a whole holds a higher share of hits than the screen did.

What do the screens show for `Cc1ccc(Cn2c(=O)c3ccccc3n3c(SCC(=O)Nc4cccc(Cl)c4)nnc23)cc1`?
Methyltransferases: inactive

Results for CC(C)Oc1ccc(CN2C(=O)c3nc4ccccc4n3CC2(C)C(=O)NC2CCCCCC2)cc1 (centres undefined) ?
Methyltransferases: inactive

How did Cc1ccc(S(=O)(=O)c2nnn3c2nc(NC(C)c2ccccc2)c2ccccc23)cc1 (centres undefined) do in these assays?
Methyltransferases: inactive

How did CCCn1c(=O)c2ccc(C(=O)NC3CCCC3)cc2n2c(=O)n(C)nc12 do in these assays?
Methyltransferases: inactive

How did Cn1c(=O)c2ccc(C(=O)NC3CCCC3)cc2n2c(=O)n(CC(=O)NC3CCCCC3)nc12 do in these assays?
Methyltransferases: inactive

How did COc1cccc([S+](=O)([O-])N2CC(N3CCc4ccccc43)C2)c1 do in these assays?
Methyltransferases: inactive

What do the screens show for `CCCn1c(=O)c2ccc(C(=O)NCC(C)C)cc2n2c(SCC(=O)c3ccccc3)nnc12`?
Methyltransferases: inactive

What do the screens show for `CC(C)n1nc(-c2ccc(NC(=O)Nc3cccc(C(F)(F)F)c3)cc2)c2c(N)ncnc21`?
Methyltransferases: active

Results for COc1ccc2cc3n(c2c1)CC(C)(C(=O)NC1CCCC1)N(Cc1ccc2c(c1)OCO2)C3=O (centres undefined) ?
Methyltransferases: inactive

How did CC1(C(=O)NC2CCCCCCC2)Cn2c(cc3ccccc32)C(=O)N1CCN1CCOCC1 (centres undefined) do in these assays?
Methyltransferases: inactive

Results for O=C(NC1CCN(CC(F)(F)F)CC1)c1ccc(-c2cccc(F)c2)nc1 ?
Methyltransferases: inactive

What do the screens show for `CCC(C)NC(=O)c1ccc2c(=O)n(C)c3nnc(SCC(=O)Nc4cccc(C)c4)n3c2c1` (centres undefined)?
Methyltransferases: inactive

How did CCN(CC)CCCCCCNc1cc(OC)cc2c(C)ccnc12 do in these assays?
Methyltransferases: active

How did COc1ccc(CN2C(=O)c3ccc(-c4ccccc4)n3CC2(C)C(=O)NC2CCCCC2)cc1 (centres undefined) do in these assays?
Methyltransferases: inactive

How did CC1CCC(NC(=O)CCc2nnc3n(Cc4ccccc4)c(=O)c4ccccc4n23)CC1 (centres undefined) do in these assays?
Methyltransferases: inactive

How did Cc1ccc(Nc2nccc(N(C)c3ccc4c(C)n(C)nc4c3)n2)cc1S(N)(=O)=O do in these assays?
Methyltransferases: active

Results for CCOC(=O)c1cc2n(n1)CC(C)(C(=O)NC1CCCCC1)N(Cc1ccc(Cl)cc1)C2=O (centres undefined) ?
Methyltransferases: inactive

What do the screens show for `Cc1nnc(N2CCC3(CCC(=O)N(CCCN(C)C)C3)CC2)c2ccccc12`?
Methyltransferases: inactive

Results for O=[S+]1([O-])NC2(CCN(Cc3ccc(F)cc3)CC2)CNc2ccccc21 ?
Methyltransferases: inactive

What do the screens show for `C=C(C)C(=O)OC1C(OC(C)=O)/C(C=O)=C\CC/C(CO)=C/C2OC(=O)C(=C)C21` (centres undefined)?
Methyltransferases: inactive

Results for C=C1C(=O)OC2/C=C(\CO)CC/C=C(\C=O)C(OC)C(OC(=O)C(C)CC)C12 (centres undefined) ?
Methyltransferases: active

Results for CCc1ccc(NC(=O)c2sc(=S)n3c2[nH]c(=O)c2cc(Cl)ccc23)cc1 ?
Methyltransferases: inactive

Results for COc1ccc(CNC(=O)CCc2nnc3n(Cc4ccc(Cl)cc4)c(=O)c4ccccc4n23)cc1 ?
Methyltransferases: inactive

Results for CC1(C(=O)NC2CCCC2)Cn2c(nc3ccccc32)C(=O)N1CCCc1ccccc1 (centres undefined) ?
Methyltransferases: inactive

How did O=S(=O)(c1ccccc1)N1CCC(Cc2ccc(CN3CCOCC3)cc2)CC1 do in these assays?
Methyltransferases: inactive

How did Cc1ccc(CN2C(=O)c3ccc(-c4ccco4)n3CC2(C)C(=O)NCc2ccccc2)cc1 (centres undefined) do in these assays?
Methyltransferases: inactive

Results for COCCCNC(=O)c1cc2n(n1)CC(C)(C(=O)NCc1ccccc1)N(C)C2=O (centres undefined) ?
Methyltransferases: inactive

How did COc1cc(/C=C/CO)ccc1O[C@@H]1O[C@H](CO)[C@@H](O)[C@H](O)[C@H]1O do in these assays?
Methyltransferases: inactive

What do the screens show for `C=C(C)[C@H]1C[C@@H](O)C(=C)CC[C@@H](O)C(=C)[C@@H](O)C1`?
Methyltransferases: active

How did CCc1ccc(C(=O)NC(Cc2c[nH]c3ccccc23)C(=O)OCC(=O)c2ccccc2)cc1 (centres undefined) do in these assays?
Methyltransferases: inactive

How did CNC(=O)[C@@H]1CN(C(=O)c2cc3cc(OC)ccc3[nH]2)C[C@H]1COC do in these assays?
Methyltransferases: inactive

What do the screens show for `COc1ccc2c(c1)c(CN1C[C@@H](CO)[C@H](c3nc(C)no3)C1)cn2C`?
Methyltransferases: inactive

What do the screens show for `COc1cccc(C2c3cccn3-c3sc4c(c3CN2C(=O)Nc2ccccc2C)CCCC4)c1` (centres undefined)?
Methyltransferases: inactive

How did CN(C)CCC=C1c2ccccc2CCc2ccccc21 do in these assays?
Methyltransferases: active

Results for CCc1cccc(NC(=O)Cn2nc3n(CC(C)C)c(=O)c4ccc(C(=O)NC(C)CC)cc4n3c2=O)c1 (centres undefined) ?
Methyltransferases: inactive

How did CCN1CC(C(=O)N(C)Cc2ccc(Oc3ccccc3)cc2)CCC1=O (centres undefined) do in these assays?
Methyltransferases: inactive

How did COc1cc(NC(=O)Cn2nc3n(Cc4ccc(F)cc4)c(=O)c4ccccc4n3c2=O)cc(OC)c1 do in these assays?
Methyltransferases: inactive

What do the screens show for `CCC1(CO)CCCN(CCCOc2ccc(C(N)=O)cc2)C1` (centres undefined)?
Methyltransferases: inactive

How did CCOc1ccc(CCNC(=O)CCCn2ccc3cc(S(=O)(=O)N4CCCC4)ccc32)cc1 do in these assays?
Methyltransferases: inactive

How did C=C(C(=O)O)C1CC(O)C2(C)CCCC(=C)C2C1 (centres undefined) do in these assays?
Methyltransferases: active

How did CC1CCN(S(=O)(=O)c2cccc3c2C(=O)c2ccccc2C3=O)CC1 do in these assays?
Methyltransferases: inactive

Results for NC(=O)c1cccc2[nH]c(-c3ccc(C4CCCN4)cc3F)nc12 (centres undefined) ?
Methyltransferases: active

How did CC1(C)CC[C@]2(C(=O)O[C@@H]3O[C@H](CO)[C@@H](O)[C@H](O)[C@H]3O)CC[C@]3(C)C(=CCC4[C@@]5(C)C[C@H](O)[C@H](O[C@@H]6OC[C@@H](O)[C@H](O)[C@H]6O)[C@@](C)(CO)C5CC[C@]43C)C2C1 (some centres undefined) do in these assays?
Methyltransferases: inactive

What do the screens show for `CC1CCN(CCCNC(=O)CCc2nnc3n(Cc4ccc(F)cc4)c(=O)c4ccccc4n23)CC1`?
Methyltransferases: active

How did Cc1cc2c(cc3n2CC(C)(C(=O)NC2CCCCCC2)N(CCN2CCN(C)CC2)C3=O)o1 (centres undefined) do in these assays?
Methyltransferases: inactive

What do the screens show for `CCc1ccc(N2C(=O)c3cc(-c4ccccc4)nn3CC2(C)C(=O)NCCCOC)cc1` (centres undefined)?
Methyltransferases: inactive

What do the screens show for `CC(C)Cn1c(=O)c2ccc(C(=O)NC3CCCCC3)cc2n2c(=O)n(CC(N)=O)nc12`?
Methyltransferases: inactive

Results for Cc1ccc(CNC(=O)CCc2nnc3n(CCc4ccccc4)c(=O)c4ccccc4n23)cc1 ?
Methyltransferases: inactive

How did CCc1ccc(C(=O)NC(Cc2c[nH]c3ccccc23)C(=O)OCC(=O)c2ccc(C)cc2)cc1 (centres undefined) do in these assays?
Methyltransferases: inactive
